Only some compounds are listed: those with a hit (about 2.8% of all), similar ones and a draw of the others.
Mito fusion act: qHTS Assay for Small Molecule Inhibitors of Mitochondrial Division or Activators of Mitochondrial Fusion; 320,000 tested, 0.23% active; Potency, µM (top dose mostly 46.1 µM), actives largely listed as activators; S. cerevisiae fusion-defective mutant growth rescue, CellTiterGlo 48 h; also: nearly all actives have a fitted effect of over 45% in size
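Luminescent cell viability in 1536-well qHTS format served as the measure of rescued growth in ts fusion-mutant S. cerevisiae cultured on non-fermentable YPEG for 48 hours at 37C.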
GLP1R ag: qHTS of GLP-1 Receptor Agonists | Glucagon-like peptide 1 receptor (Homo sapiens), P43220 | HEK293 GLP-1R CRE-luciferase, luminescence, 4-6 h; cells express a hypersensitive GLP-1R form | Potency, µM (highest dose often 45.6 µM), actives largely listed as activators | 380,000 tested, 0.007% active
Target sequence (P43220 whole entry, looked up): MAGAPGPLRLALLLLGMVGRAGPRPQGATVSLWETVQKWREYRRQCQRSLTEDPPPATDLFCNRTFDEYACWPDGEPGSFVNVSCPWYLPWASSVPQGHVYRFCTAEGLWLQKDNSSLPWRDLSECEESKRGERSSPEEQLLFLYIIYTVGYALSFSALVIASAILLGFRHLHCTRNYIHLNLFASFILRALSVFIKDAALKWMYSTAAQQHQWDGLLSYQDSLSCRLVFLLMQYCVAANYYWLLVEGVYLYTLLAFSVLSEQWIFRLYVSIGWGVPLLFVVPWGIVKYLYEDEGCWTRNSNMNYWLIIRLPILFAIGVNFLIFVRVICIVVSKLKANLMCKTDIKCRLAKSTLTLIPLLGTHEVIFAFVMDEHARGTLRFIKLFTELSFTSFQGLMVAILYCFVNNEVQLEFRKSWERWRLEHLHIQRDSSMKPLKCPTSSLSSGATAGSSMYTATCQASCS
GLP1R inv ag: qHTS of GLP-1 Receptor Inverse Agonists (Inhibition Mode); Potency, µM (top dose mostly 38.3 µM), hits mostly inhibitors; 410,000 tested, 1.6% active; AID 624417, 2012; HEK293 GLP-1R CRE-luciferase, luminescence, 24 h; GLP-1R form is constitutively active; also: nearly all actives have a fitted effect of over 55% in size
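Using stably transfected HEK293 (constitutively active GLP-1R, cAMP-luciferase reporter), compounds were incubated 24 hr and luciferase measured by luminescence.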
HEK293 tox: qHTS of GLP-1 Receptor Inverse Agonists: Cytotox Screen. HEK293 cAMP-luciferase reporter cells, luminescence, 24 h. Potency, µM (series often up to 38.3 µM), most hits filed as inhibitors. 410,000 tested, 0.13% active;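 also: loss of luciferase light is scored as toxicity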
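Here, cytotoxicity is scored as loss of luminescence. The MLSMR collection was tested on cells seeded in medium containing 10% Nu serum, with a 24 hr compound exposure preceded by 12 hours of culture.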
BRCA1 expr act: qHTS Assay to Identify Small Molecule Activators of BRCA1 Expression | AID 624202, 2012 | MCF7-BRCA1-FFLuc reporter, luminescence, 48 h; response scale: scaled: vehicle 0%, 10 µM genistein 100% | 380,000 tested, 1.1% active | Potency, µM (top dose mostly 46.1 µM), usual class: activators; also: nearly all actives have a fitted effect of over 80% in size
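Quantitative HTS in MCF7 cells stably reporting BRCA1 expression via firefly luciferase. Compound treatment lasts 48 h at 37 °C in phenol-red free MEM. Activation is expressed relative to genistein at 10 microM and DMSO.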
Each line names hits and unclear results; the compound was inactive in the other large screens. Calls follow the shape of the dose curve; as a rule, active = well fitted curve in the direction sought with a large enough effect; inconclusive = small, poorly fitted or top-dose-only effect, or another doubt; inactive = no such curve, though single readings can be large; an effect the other way counts as inactive or inconclusive.

CCOc1ccc(NC(=O)CCN2CCN(c3ccccc3F)CC2)cc1	none
CC(O)(c1cccc(F)c1)c1nc(-c2cccc(C(F)(F)F)c2)cs1 (centres undefined)	GLP1R inv ag inconclusive (no result: Mito fusion act)
Cc1ccc(OCc2cc(C(=O)NC(C)Cc3cccnc3)no2)cc1C (centres undefined)	GLP1R inv ag inconclusive
COc1ccc(-c2ccc3sc4ccccc4c(=O)c3c2)cn1	BRCA1 expr act inconclusive (no result: Mito fusion act)
CCCCn1c(N)c(N(CC)C(=O)c2ccccc2C)c(=O)[nH]c1=O	none
CC(C)C(=O)Nc1ccc2oc(-c3cc(F)c(F)cc3Cl)nc2c1	BRCA1 expr act 2.82µM
CCOC(=O)CC(=O)NC(C)(C)CCCCC(C)(C)NC(=O)CC(=O)OCC	none
CCn1c(-c2ccc(C(C)(C)C)cc2)n[nH]c1=S	GLP1R inv ag inconclusive
CCN1CCN(c2ccc(NC(=O)c3ccc([N+](=O)[O-])o3)cc2Cl)CC1	HEK293 tox 5.6µM
CN1CCN(NC(=O)COc2cccc(C(F)(F)F)c2)CC1	none
CCOC(=O)[C@]12CCCC=C1N(CCc1ccc(OC)c(OC)c1)C(=O)[C@H](CC(=O)NCc1ccccc1)C2	none (no result: Mito fusion act, GLP1R ag, BRCA1 expr act)
COc1ccccc1C1CCN(Cc2ccc(C)cc2)CC1	none
O=c1oc2ccccc2nc1/C=C(\O)c1ccccc1	BRCA1 expr act 3.5µM
O=C(c1ccc(COc2ccc(Cl)cc2)cc1)N1CCCCC1	GLP1R inv ag inconclusive, BRCA1 expr act 3.16µM
CC1CCCC(NC(=O)c2n[nH]c(=O)c3ccccc23)C1C (centres undefined)	BRCA1 expr act 11µM
COc1ccc(C2/C=C\CN(C(=O)Nc3ccc(C(F)(F)F)cc3)CC(=O)N2Cc2ccc(F)cc2)cc1 (centres undefined)	GLP1R inv ag 11µM
N#Cc1cc(Oc2cccnc2)c(Oc2cccnc2)cc1C#N	none
COc1ccc(C(=O)OCCc2sc[n+](CC(=O)c3ccccc3)c2C)cc1	none
Cc1occc1C(=O)Nc1ccc2c(c1)OCO2	BRCA1 expr act 3.2µM
CCN(CC)S(=O)(=O)c1ccc2c(c1)N(CC(=O)NCCCN1CCN(c3cc(Cl)ccc3C)CC1)C(=O)CO2	GLP1R inv ag 11µM, HEK293 tox inconclusive (no result: Mito fusion act)
COc1ccccc1CC(=O)O/N=C(\N)c1ccccn1	BRCA1 expr act inconclusive
C#CCNC(=O)/C=C/c1ccc(C)cc1	BRCA1 expr act 11µM
FCc1nc2nc(Cl)c(Cl)nc2[nH]1	none (no result: Mito fusion act)
Cc1ccc(NC(=O)C(c2ccccc2)C2CCCC2)cc1 (centres undefined)	GLP1R inv ag inconclusive
COc1ccc(C2=NN(c3ccc(C=O)cc3)C(c3ccccc3)C2)cc1 (centres undefined)	Mito fusion act inconclusive, GLP1R inv ag 10µM
CC(C)c1ccc(C2Sc3ccccc3NC3=C2C(=O)c2ccccc23)cc1 (centres undefined)	GLP1R inv ag 8.91µM (no result: Mito fusion act, GLP1R ag, BRCA1 expr act)
Cc1ccccc1C(=O)N(Cc1nc(-c2ccc(Cl)cc2)no1)C(C)C	GLP1R inv ag inconclusive (no result: Mito fusion act, GLP1R ag, BRCA1 expr act)
CN1CCN(Cc2c(O)ccc3occ(C(=O)c4ccccc4)c23)CC1	HEK293 tox 3.16µM
Brc1ccc(-c2nnc(-c3ccccc3)c(N3CCSCC3)n2)cc1	GLP1R inv ag 8.91µM
COc1cccc(-c2nn(-c3ccccc3)cc2C(=O)Nc2nccs2)c1	Mito fusion act inconclusive, GLP1R inv ag 7.1µM
O=C(CSc1nnnn1C1CCCCC1)N1CCOCC1	none
O=C(CN1CCN(S(=O)(=O)c2ccc(F)cc2)CC1)Nc1cc(C(F)(F)F)ccc1Cl	none
C#CC(c1ccccc1)(c1ccccc1)n1ccnc1	GLP1R inv ag inconclusive (no result: Mito fusion act)
CC(C)NCC(O)COC1CCC(C(C)(C)C)CC1 (centres undefined)	GLP1R inv ag 7.1µM, HEK293 tox inconclusive
CCCCC(=NCCc1c(C)[nH]c2ccccc12)C1=C(O)CC(c2ccccc2)CC1=O (centres undefined)	GLP1R inv ag inconclusive, HEK293 tox inconclusive
COc1ccccc1NC(=S)N(Cc1ccco1)Cc1cc2ccc(C)c(C)c2[nH]c1=O	none
Cc1cccc(-n2ncc3c(Nc4c(C)cc(C)cc4C)ncnc32)c1	GLP1R inv ag 5.62µM (no result: Mito fusion act, GLP1R ag, BRCA1 expr act)
CCOC(=O)c1cnc(SCc2cccc(C)c2)nc1N	GLP1R ag inconclusive, GLP1R inv ag 10µM, BRCA1 expr act 10µM
CCOc1ccc(Oc2ccc(Cl)cc2NC(=O)C2=COCCO2)cc1	GLP1R inv ag 10µM
CCOC(=O)Cn1nc(C)cc1NC(=O)c1ccncc1	none
O=C(O)CCc1ccc(-c2ccccc2)n1-c1cccc(C(=O)O)c1	BRCA1 expr act 12.6µM
CNC(=S)N/N=C(\C)c1ccc2c(c1)OCO2	GLP1R inv ag 10µM, HEK293 tox inconclusive
O=C(CN1CCN(Cc2ccc(F)cc2)C1=O)NCc1cccs1	none
COc1ccc(-c2cn[nH]c2-c2ccc(OCc3ccccc3)cc2O)cc1	GLP1R inv ag 3.5µM, HEK293 tox inconclusive
CCN(CC)CC#CCOC(c1ccccc1)c1ccccc1	GLP1R inv ag 5.6µM
COc1cc(C(C(=O)NC2CCCC2)N(Cc2ccco2)C(=O)c2snc(C(N)=O)c2N)cc(OC)c1OC (centres undefined)	none
COc1ccccc1/C=C(/CC(=O)NCc1ccc(F)cc1)c1nc2ccccc2s1	GLP1R inv ag inconclusive
O=C(NCCc1ccccc1)C(=O)NC1CCCCC1	BRCA1 expr act 4µM
COc1ccccc1NC(=O)Nc1ccc(-n2ccc(C(F)(F)F)n2)cc1	GLP1R inv ag 2µM
Cc1ccc(-c2nn(-c3ccccn3)c(=O)c3ccccc23)cc1C	GLP1R inv ag 10µM
Cc1cccc(C2(c3cccc(C)c3)CC2C(=O)Nc2ccc([N+](=O)[O-])cc2O)c1 (centres undefined)	GLP1R inv ag 2.5µM, HEK293 tox inconclusive
Cc1occc1C(=O)N1CCN(C(c2ccccc2)c2ccccc2)CC1	GLP1R inv ag inconclusive
CN(C)c1ccc(N=Nc2ccccc2C(=O)O)cc1	none (no result: Mito fusion act, GLP1R ag, GLP1R inv ag, HEK293 tox)
O=C(NCc1ccc2c(c1)OCO2)c1ccc2c(c1)N(Cc1ccccc1)C(=O)c1ccccc1S2=O (centres undefined)	none (no result: Mito fusion act)
O=C(O)c1ccccc1C(=O)Nc1ccc(-n2ccc(C(F)(F)F)n2)cc1	none
Cn1nc(C(F)(F)F)c(C(=O)Nc2ccc(F)cc2F)c1Sc1cccc(Cl)c1	GLP1R inv ag 13µM
Cc1ccc(NC2CCCN(C(=O)c3cccc(-c4ncc[nH]4)c3)C2)cc1C (centres undefined)	none
